Data: PubChem BioAssay (NCATS)
Inconclusive results are not listed. Activity calls are given as the source filed them. Calls follow the shape of the dose curve; as a rule, active = well fitted inhibition curve with a large enough effect; inconclusive = small, poorly fitted or top-dose-only effect; inactive = flat fitted curve, though single readings scatter. Where a SMILES comes first, the peptide text is derived from it. Bridges are numbered along the chain shown (N, C = ends). [ ]: non-standard residue; d: D form. hArg = N=C(N)NCCCC[C@H](N)C(=O)O; Mpa = O=C(O)CCS

Key:
Assay in all cases: qHTS profiling for inhibitors of Plasmodium falciparum proliferation (AID 504749); also: nearly all actives have a fitted effect of over 60% in size
Conditions in all cases: P. falciparum in erythrocytes, SYBR Green DNA, 72 h; series mostly up to 28.7 µM
[1] = system: CP325
Method in brief: (§1)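 In a 72 h erythrocytic culture (37 C, humidified, 5% CO2) at 2.5% hematocrit and 0.3% starting parasitemia, compounds were tested; SYBR Green I in detergent lysis buffer stained parasite DNA overnight.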

[2] = system: CP329
Method in brief: as §1

[3] = system: CP335
Method in brief: as §1

[4] = system: DFO2036
Method in brief: as §1

[5] = system: DIV14
Method in brief: as §1

[6] = system: DIV17
Method in brief: as §1

[7] = system: DIV30
Method in brief: as §1

[8] = system: Dd2
Method in brief: as §1

[9] = system: ECU
Method in brief: as §1

[10] = system: FAB9
Method in brief: as §1

[11] = system: GB4
Method in brief: as §1

[12] = system: HB3
Method in brief: as §1

[13] = system: ICS
Method in brief: as §1

[14] = system: JCK
Method in brief: as §1

[15] = system: N140
Method in brief: as §1

[16] = system: P93_24
Method in brief: as §1

[17] = system: P94_40
Method in brief: as §1

[18] = system: PAD
Method in brief: as §1

[19] = system: PC15
Method in brief: as §1

[20] = system: PC26
Method in brief: as §1

Measured: Potency

CN/C(=C\[N+](=O)[O-])NCCSCc1csc(CN(C)C)n1
inactive: all assays above

Cc1onc(-c2ccccc2)c1-c1ccc(S(N)(=O)=O)cc1
inactive: all assays above

CC(=O)Oc1cccc(C)c1
inactive: all assays above

COc1nccnc1NS(=O)(=O)c1ccc(N)cc1
inactive: all assays above

O=c1[nH]cnc2nc[nH]c12
inactive: all assays above

NC(N)=NS(=O)(=O)c1ccc(N)cc1
inactive: all assays above

CCCCOC(=O)c1ccc(N)cc1
inactive: all assays above

COc1ccc(C(=O)N2CCN(CC(=O)N3CCOCC3)CC2)cc1
inactive: all assays above

CC(=O)Nc1ccccc1
inactive: all assays above

OCC(O)CS (stereo not given)
inactive: all assays above

CC1CC(OC(=O)c2ccccc2O)CC(C)(C)C1 (stereo not given)
inactive: all assays above

CC(CSC(=O)c1ccccc1)C(=O)N1C[C@@H](Sc2ccccc2)C[C@H]1C(=O)O (stereo not given in full)
inactive: all assays above

C[C@@H]1CCC[C@H](C)N1
inactive: all assays above

NNc1nnc(NN)c2ccccc12
inactive: all assays above

CCCCCC(N)=O
inactive: all assays above

O=C(O)CNC(=O)c1ccccc1I
inactive: all assays above

NS(=O)(=O)c1ccc(C(=O)O)cc1
inactive: all assays above

O=c1[nH]c(=O)c2ccccc2o1
inactive: all assays above

O[C@@H]1CO[C@H]2[C@@H]1OC[C@@H]2O
inactive: all assays above

O=C(NCN1CCOCC1)c1cnccn1
inactive: all assays above

Cc1c(NC(=O)c2cccnc2)c(=O)n(-c2ccccc2)n1C
inactive: all assays above

CC(C)c1cc2c(cc1S(=O)(=O)O)[C@@]1(C)CCC[C@@](C)(C(=O)O)[C@@H]1CC2
inactive: all assays above

O=C(CCBr)N1CCN(C(=O)CCBr)CC1
inactive: all assays above

Cc1cc(C)nc(NS(=O)(=O)c2ccc(N)cc2)n1
inactive: all assays above

CCOC(=O)c1cccnc1
inactive: all assays above

Cc1ccc(C(C)C)c(O)c1
inactive: all assays above

NC(=O)[C@@H]1CSSCCC(=O)N[C@@H](CCCCN=C(N)N)C(=O)NCC(=O)N[C@@H](CC(=O)O)C(=O)N[C@@H](Cc2c[nH]c3ccccc23)C(=O)N2CCC[C@H]2C(=O)N1 ([Mpa][hArg]GDWPC-NH2; disulfide 1-7)
inactive: all assays above
